# High-throughput results: PubChem BioAssay, several laboratories
# CYP2C19 inh – blockers of cytochrome P450 2C19 activity – biochemical, luminescence, ADME assay, primary screen; P33261; CYP2C19 Supersomes, luciferin-H EGE luminescence, 30 min; AID 778, 2007; 21% of 96,000 active; inhibition, % at 5 µM;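 active = CYP2C19 inhibition above a set limit at 5 µM in the primary screen, cut at about 50% in these data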;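 note: plate controls were negative control wells for no effect and 2.5 mM tranylcypromine positive control for full effect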
# CYP2C19 activ – human CYP2C19 activators, primary screen, biochemical, luminescence; Cytochrome P450 2C19 (Homo sapiens), P33261; recombinant CYP2C19, luciferin-H EGE luminescence; hits give high values; 0 = fully inhibited enzyme, 1 = untreated enzyme; activation factor at 5 µM; 96,000 tested, under 10 active;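 active = activation factor of at least 2 at 5 µM in the primary screen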;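 note: 0 = wells with 2.5 mM tranylcypromine and 1 = vehicle-only wells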
# CYP2C9 inhib – blockers of cytochrome P450 2C9 activity – biochemical, luminescence, ADME assay, primary screen; 20% of 96,000 active; CYP2C9 Supersomes, luciferin-H conversion; inhibition, % at 5 µM; P11712;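 active = blocking of liver enzyme CYP2C9 beyond about 50% at 5 µM, limit read from the data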
# Target sequence (P11712 whole entry, looked up): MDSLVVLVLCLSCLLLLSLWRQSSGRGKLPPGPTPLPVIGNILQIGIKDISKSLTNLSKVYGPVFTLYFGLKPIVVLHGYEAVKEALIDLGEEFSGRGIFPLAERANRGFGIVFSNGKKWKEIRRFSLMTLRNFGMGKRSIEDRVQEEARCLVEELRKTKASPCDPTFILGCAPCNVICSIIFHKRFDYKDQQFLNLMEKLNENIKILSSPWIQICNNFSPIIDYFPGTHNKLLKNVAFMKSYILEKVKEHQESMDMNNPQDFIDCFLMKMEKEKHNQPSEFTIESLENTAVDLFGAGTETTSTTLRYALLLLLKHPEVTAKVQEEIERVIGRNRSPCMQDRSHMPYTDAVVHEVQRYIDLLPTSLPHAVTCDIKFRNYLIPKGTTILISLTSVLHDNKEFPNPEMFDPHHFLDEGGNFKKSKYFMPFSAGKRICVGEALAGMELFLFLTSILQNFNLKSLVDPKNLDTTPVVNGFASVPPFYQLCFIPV
# CYP2C9 act – human CYP2C9 activators, primary screen, biochemical, luminescence; 1.4% of 96,000 active; recombinant CYP2C9, luciferin-H conversion; hits give high values; factor 1 = untreated enzyme, 0 = blocked; activation factor at 5 µM; AID 1024, 2008;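 active = activation factor of 2 or more for CYP2C9 at a 5 µM dose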;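 note: 0 = sulfaphenazole-blocked wells and 1 = vehicle-only wells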
# Cav3 T inh – Cav3.2 calcium influx blockers – cell-based, Fluo-4 calcium fluorescence, FDSS, MLSMR library, primary screen; Cav3.2-expressing cells; hits give low values; B-score at 10 µM; 4% of 100,000 active; Voltage-dependent T-type calcium channel subunit alpha-1H (Homo sapiens), O95180;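 active = single-dose well whose peak fluorescence ratio is a statistical outlier from its plate by either plate-standardised score or position-corrected B-score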
# * = called active by the depositor; . = not tested or not shown. A selection: hits, their analogues and other compounds. The true share with any hit is near 27%.
SMILES,CYP2C19 inh,CYP2C19 activ,CYP2C9 inhib,CYP2C9 act,Cav3 T inh
N#Cc1c(-c2cccc(F)c2)cc(-c2ccccc2)nc1Br,-14,1.1,-4,1,0.18
S=C(Nc1ccccc1)Nc1cc(Cl)ccc1Oc1ccccc1,96*,0,95*,0.1,-2.3
COc1ccc2cc3cc(C(=O)Nc4ccccc4N4CCN(C)CC4)oc3nc2c1,61*,0.4,26,0.7,-0.21
COc1ccc2sc(N3C(=O)C4CC=C(C)CC4C3=O)nc2c1 (stereo not given),61*,0.4,80*,0.2,-1.4
COc1cc(CC(=O)Nc2nccs2)cc(OC)c1OC,80*,0.2,41,0.6,0.11
O=C(Cc1cc(=O)[nH]c(=O)[nH]1)N1CCC(Cc2ccccc2)CC1,.,.,.,.,0.08
CCCc1cc(C(=O)NCC(C)C)no1,33,0.7,15,0.8,0.95
CCN(CC)C(=O)CCc1nc2sc3c(c2c(=O)[nH]1)CCCC3,65*,0.4,47,0.5,0.58
CC1(C)C2CC[C@]3(C)C(CC=C4[C@@H]5C[C@](C)(CO)CC[C@]5(C(=O)O)CC[C@]43C)[C@@]2(C)CC[C@@H]1O (stereo not given in full),.,.,.,.,0.002
O=C(Cn1c(C(F)(F)F)nc2ccccc21)c1ccc(Br)cc1,-11,1.1,-3,1,-0.029
Cc1nn(Cc2ccccc2)c(C)c1NC(=O)c1cc(-c2cccs2)on1,28,0.7,63*,0.4,-4.8*
O=C(Nn1c(=S)[nH]c2ccccc2c1=O)c1ccncc1,85*,0.1,18,0.8,-0.17
CCC1=Nc2cc(C(=O)NCCCOC(C)C)ccc2Sc2ccccc21,72*,0.3,60*,0.4,-4.4
COC(=O)CSC1=C(C#N)C(c2ccc(C(C)C)cc2)CC(=O)N1 (stereo not given),-7,1.1,46,0.5,-0.18
CCOC(=O)C1CCN(S(=O)(=O)c2cccc3nonc23)CC1,72*,0.3,88*,0.1,-1.7
CN(c1cccc(NC(=O)Cc2ccccc2)c1)S(C)(=O)=O,31,0.7,15,0.8,-0.56
O=C(Nn1c(Cc2cccs2)nc2ccccc2c1=O)c1ccc(F)c(F)c1,.,.,.,.,1
C=CCOc1c(Br)cc(CNc2ccc(NC(=O)CCC)cc2)cc1OCC,54*,0.5,71*,0.3,-5.4*
CCCOC(=O)c1cccc(NC(=O)C(C)(C)C)c1,79*,0.2,59*,0.4,0.2
O=C(Nc1cccc(Br)c1)/C(=C\c1cccnc1)NC(=O)c1ccco1,4,1,14,0.9,0.32
Cc1csc2nc(CSc3ccc(Cl)cc3)cn12,73*,0.3,-261,3.6*,-1.1
O=C(CSc1ccc2nnc(-c3ccccn3)n2n1)NCc1ccco1,.,.,.,.,-0.022
Cn1nccc1C(=O)N1CCN(c2ccc(F)cc2)CC1,.,.,.,.,0.021
OC(c1ccc(Cl)cc1)c1nnc(-c2ccccc2)o1 (stereo not given),100*,0,88*,0.1,-2.9
COCCNC(C)C(=O)Nc1ccc(Br)cc1 (stereo not given),17,0.8,0,1,0.013
SMILES,CYP2C19 inh,CYP2C19 activ,CYP2C9 inhib,CYP2C9 act,Cav3 T inh
C=CCNC(=S)NCC=C,.,.,.,.,0.011
COC(=O)c1cccc(NC(=O)C2COc3ccccc3O2)c1 (stereo not given),67*,0.3,60*,0.4,-1.4
CCc1nc(SCC(=O)NCCc2ccccc2)n[nH]1,56*,0.4,-1,1,-0.66
O=C(NNc1ncc(C(F)(F)F)cc1Cl)c1c(Cl)cccc1Cl,33,0.7,-142,2.4*,-0.26
Cc1cccc(-n2nnnc2SCC(=O)c2cc(C)n(CC3CCCO3)c2C)c1 (stereo not given),90*,0.1,-63,1.6,-5.4*
Cc1noc(C)c1C(=O)Nc1sc2c(c1C(N)=O)CCC2,10,0.9,16,0.8,2.4
CN(C(=O)c1ccco1)c1nc2c(s1)CCCC2,45,0.6,62*,0.4,0.51
COc1ccc2c(=O)c3c(=O)n(Cc4ccco4)c(-c4cc(OC)c(OC)c(OC)c4)nc3oc2c1,.,.,.,.,-0.053
O=c1cc(-c2ccccc2)nc2nc(-c3ccco3)[nH]n12,-12,1.1,52*,0.5,0.44
O=C(Nc1ccc(Cl)cc1)[C@@H]1[C@@H]2C(=O)N(c3ccc(Cl)cc3Cl)C(=O)[C@@H]2[C@H]2C=CC=NN21,30,0.7,38,0.6,-4.7*
CCOC(=O)C1=C(C)NC(=O)C1CC(=O)Nc1ccccc1 (stereo not given),.,.,.,.,-0.054
COc1cc2sc(C)nc2c2sccc12,40,0.6,4,1,-0.22
COc1ccc(-c2noc(CCC(=O)Nc3nc4ccccc4s3)n2)cc1,2,1,68*,0.3,-0.017
CCC(=O)n1nc(-c2ccco2)nc1SCc1ccccc1,78*,0.2,64*,0.4,0.057
CCS(=O)(=O)n1nc(-c2ccccc2)cc1N,67*,0.3,7,0.9,0.67
O=C(CN1CCC(n2nnc3cc(F)ccc32)CC1)Nc1ccccc1N1CCOCC1,96*,0,85*,0.1,-0.61
Cc1ccc(/C(=C\CN2CCCC2)c2ccccn2)cc1,.,.,.,.,0.37
CCCOc1ccc(C(=O)CCC(=O)OCC(=O)Nc2cc(C)on2)cc1,1,1,-2,1,0.63
O=C(CCC(=O)c1ccc(F)cc1)Nc1cc(Cl)cc(Cl)c1,52*,0.5,46,0.5,-0.47
O=C(Nc1cc(Sc2ccccn2)cc([N+](=O)[O-])c1)c1ccc([N+](=O)[O-])cc1,7,0.9,13,0.9,.
CCOC(=O)C(Cc1ccccc1)C(=O)Nc1nccs1 (stereo not given),25,0.8,36,0.6,-0.15
COC(=O)CN(Cc1ccccc1)S(=O)(=O)c1ccc(OC)c(OC)c1,57*,0.4,-7,1.1,0.13
O=C(NCc1ccccc1)c1cc(-c2cccc(O)c2)on1,.,.,.,.,0.35
CCO[C@@H]1OC(C(=O)N2CCOCC2)=C[C@H](c2coc3ccccc3c2=O)[C@H]1CCCO,.,.,.,.,-0.027
CCCCCOC(=O)C1=C(C)NC(=O)NC1c1ccccc1OCC (stereo not given),43,0.6,48,0.5,-5.7*
CCCN(CCC)c1ncnc2c1cnn2-c1ccc(OC)cc1,10,0.9,8,0.9,-0.82
